Assay results: PubChem BioAssay (NCI)
The panel holds about 83,000 compounds, 20% with a hit somewhere; the sample as a whole holds those more often.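 Step 1: grow cells in 96-well plates. Step 2: add test compound at a single concentration. Step 3: incubate 48 h. Step 4: record percent growth.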 Active and inactive are the calls of the source. Rule for the calls: active = growth percent below 10; inactive = the rest.

Tested on: HOP-92 NSCLC
Experiment: NCI-60 one-dose screen, 48 h (100 = growth as untreated, 0 = no growth, -100 = all killed)
Settings: 10 µM unless noted

SMILES | growth
CC(=O)Nc1ccc2c(c1)Cc1c(F)cccc1-2 | 89% (inactive)
COc1ccc(-c2cncnc2N)cc1OC | 85.2% (inactive)
CN(C)c1ccc2cc(-c3ccc(Cl)c(Cl)c3)c(N)nc2c1 | 28% (inactive)
O=C(Nc1ccccn1)[C@H](O)[C@@H](O)C(=O)N1CCOCC1 | 106% (inactive)
O=C(NC(=S)Nc1ccc(-c2nc3ccccc3[nH]2)cc1)c1ccc2ccccc2c1 | -1.16% (active)
CCCCCCN(CCCCCC)CC(O)c1cccc2ccc(Cl)cc12 (stereo not drawn) | 3.01% (active)
Cc1ccc(S(=O)(=O)N(CC[C@@H]2C[C@H]2c2cc3ccccc3o2)C(=O)NC2CCCCC2)cc1 | 110% (inactive)
Clc1ccc2[nH]c3c(NCCCN4CCOCC4)ncnc3c2c1 | 67.8% (inactive)
Fc1ccc(Nc2ccc3cc(OCCCN4CCOCC4)ccc3n2)cc1F | 52.8% (inactive)
CNC(=O)NCC1OC(n2cnc3c(NC(=O)Nc4ccccc4)ncnc32)C2OC(C)(C)OC12 (stereo not drawn) | 14.4% (inactive)
CCN(CC)CCOC(=O)Nc1ccccc1Cl | 82% (inactive)
N=C(N)c1ccc(-c2ccc(-c3ccc(Cl)c(Cl)c3)o2)cc1 | 58.9% (inactive)
Cc1[nH]c(-c2nc3ccccc3[nH]2)c(C)c1C(=O)N1CCc2sccc2C1 | 81.6% (inactive)
CC(C)(C)c1ccc(C(=O)Nc2sc3c(c2C(N)=O)CCC(=O)C3)cc1 | -22.7% (active)
Cc1nc(Nc2ccccn2)sc1C(=O)/C=C/c1ccc(Br)cc1 | 96.3% (inactive)
C/C(=N\NC(=O)Cn1c(-c2ccc(S(C)(=O)=O)cc2)nc2cc(Cl)ccc21)c1ccc(Cl)cc1 | 86.2% (inactive)
CCOC(=O)c1c(C)[nH]c(C(=O)CCC(=O)OC)c1C | 84.6% (inactive)
C=C1C(=O)O[C@H]2[C@H]1CC/C(COC(=O)NCc1ccc(Cn3c(=O)sn(CCCCl)c3=O)cc1)=C\CC[C@@]1(C)O[C@@H]21 | -53.8% (active)
COc1cc(C2C=C(c3cccc(NC(C)=O)c3)Nc3ncnn32)cc(OC)c1OC (stereo not drawn) | 68.9% (inactive)
O=C(Oc1ccc[nH]c1=O)c1cc([N+](=O)[O-])cc([N+](=O)[O-])c1 | 146% (inactive)

SMILES | growth
COc1ccc(Oc2nc(Nc3ccc(N4CCOCC4)nc3)ncc2NC(=O)c2cc(OC)cc(OC)c2)cc1 | 82.8% (inactive)
COC(=O)c1ccc2oc(NC(=O)c3ccc(N4CCOCC4)c([N+](=O)[O-])c3)nc2c1 | 84.9% (inactive)
O=C1Nc2ccccc2/C1=N/N=C/c1ccc(OC2OC(CO)C(O)C(O)C2O)cc1 (stereo not drawn) | 111% (inactive)
C=CC(=O)Nc1cccc(C)c1Nc1cc(-c2cccnc2Cc2c(C)c(OC)cc(OC)c2C)ncn1 | 22.8% (inactive)
OC(COc1cccc2ccccc12)CN1CCN(c2ccccc2)CC1 (stereo not drawn) | 77.6% (inactive)
CC(=O)Nc1cccc(C2=CC(c3ccc(C)cc3)n3ncnc3N2)c1 (stereo not drawn) | 77.7% (inactive)
O=C(CC12CC3CC(CC(C3)C1)C2)NCCOCCOCCNC(=O)c1cc2c(o1)C(=O)c1ccccc1C2=O | -8.25% (active)
N=C(N)c1ccc(-c2ccc(/C=C/c3ccccc3)s2)cc1 | 34.7% (inactive)
CNC1(C#N)CCN(Cc2ccccc2)CC1 | 85.1% (inactive)
O=C(/C=C/C12c3ccccc3C(c3ccccc31)C1C(=O)N(c3ccccc3)C(=O)C12)c1ccc(Cl)cc1 (stereo not drawn) | 39.1% (inactive)
CCNCCNc1cc(-c2ccc(Cl)cc2)c(C#N)c2nc3ccccc3n12 | 53.9% (inactive)
CN(C)c1ccc2cc(-c3ccccc3F)c(N)nc2c1 | 32.3% (inactive)
O=C1Nc2ccccc2/C1=N/N=C/c1c[nH]c2ccccc12 | 75.2% (inactive)
COc1ccc(/C=C(\C#N)n2nnc3ccccc32)cc1 | 24.7% (inactive)
N#Cc1c(Oc2ccc([N+](=O)[O-])cc2)nc2sc3cc(Cl)ccc3n2c1=N | 83.7% (inactive)
O=C(NCCOCCOCCOCCNC(=O)c1cc2c(o1)C(=O)c1ccccc1C2=O)NC12CC3CC(CC(C3)C1)C2 | 43.5% (inactive)
O=C(Oc1ccc([N+](=O)[O-])cc1)c1ccc(CBr)cc1 | 88.5% (inactive)
CCn1c(Sc2nnc(NC(=O)CCN3CCCC3)s2)nc2c1c(=O)n(C)c(=O)n2C | 107% (inactive)
CC(=[N-])N1CCC[C@@H](Nc2c3ccccc3nc3ccccc23)C1.[Cl][Pt].[NH-]CCC[NH-] | 28.7% (inactive)

Tested on: NCI-H522 lung
Experiment: as above
Settings: 10 µM unless noted

SMILES | growth
CC(=O)Nc1ccc2c(c1)Cc1c(F)cccc1-2 | 89% (inactive)
COc1ccc(-c2cncnc2N)cc1OC | 105% (inactive)
CN(C)c1ccc2cc(-c3ccc(Cl)c(Cl)c3)c(N)nc2c1 | 22% (inactive)
O=C(Nc1ccccn1)[C@H](O)[C@@H](O)C(=O)N1CCOCC1 | 102% (inactive)
O=C(NC(=S)Nc1ccc(-c2nc3ccccc3[nH]2)cc1)c1ccc2ccccc2c1 | 63.2% (inactive)
CCCCCCN(CCCCCC)CC(O)c1cccc2ccc(Cl)cc12 (stereo not drawn) | 38.1% (inactive)
Cc1ccc(S(=O)(=O)N(CC[C@@H]2C[C@H]2c2cc3ccccc3o2)C(=O)NC2CCCCC2)cc1 | 86% (inactive)
Clc1ccc2[nH]c3c(NCCCN4CCOCC4)ncnc3c2c1 | 90.3% (inactive)
Fc1ccc(Nc2ccc3cc(OCCCN4CCOCC4)ccc3n2)cc1F | -21.4% (active)
CNC(=O)NCC1OC(n2cnc3c(NC(=O)Nc4ccccc4)ncnc32)C2OC(C)(C)OC12 (stereo not drawn) | 103% (inactive)
CCN(CC)CCOC(=O)Nc1ccccc1Cl | 68.9% (inactive)
N=C(N)c1ccc(-c2ccc(-c3ccc(Cl)c(Cl)c3)o2)cc1 | 57.7% (inactive)
Cc1[nH]c(-c2nc3ccccc3[nH]2)c(C)c1C(=O)N1CCc2sccc2C1 | 77.1% (inactive)
CC(C)(C)c1ccc(C(=O)Nc2sc3c(c2C(N)=O)CCC(=O)C3)cc1 | -10.2% (active)
Cc1nc(Nc2ccccn2)sc1C(=O)/C=C/c1ccc(Br)cc1 | 61.5% (inactive)
C/C(=N\NC(=O)Cn1c(-c2ccc(S(C)(=O)=O)cc2)nc2cc(Cl)ccc21)c1ccc(Cl)cc1 | 74.9% (inactive)
CCOC(=O)c1c(C)[nH]c(C(=O)CCC(=O)OC)c1C | 72.5% (inactive)
C=C1C(=O)O[C@H]2[C@H]1CC/C(COC(=O)NCc1ccc(Cn3c(=O)sn(CCCCl)c3=O)cc1)=C\CC[C@@]1(C)O[C@@H]21 | -89.7% (active)
COc1cc(C2C=C(c3cccc(NC(C)=O)c3)Nc3ncnn32)cc(OC)c1OC (stereo not drawn) | -3.09% (active)
O=C(Oc1ccc[nH]c1=O)c1cc([N+](=O)[O-])cc([N+](=O)[O-])c1 | 116% (inactive)

SMILES | growth
COc1ccc(Oc2nc(Nc3ccc(N4CCOCC4)nc3)ncc2NC(=O)c2cc(OC)cc(OC)c2)cc1 | 52.1% (inactive)
COC(=O)c1ccc2oc(NC(=O)c3ccc(N4CCOCC4)c([N+](=O)[O-])c3)nc2c1 | 91% (inactive)
O=C1Nc2ccccc2/C1=N/N=C/c1ccc(OC2OC(CO)C(O)C(O)C2O)cc1 (stereo not drawn) | 95% (inactive)
C=CC(=O)Nc1cccc(C)c1Nc1cc(-c2cccnc2Cc2c(C)c(OC)cc(OC)c2C)ncn1 | -17.4% (active)
OC(COc1cccc2ccccc12)CN1CCN(c2ccccc2)CC1 (stereo not drawn) | 101% (inactive)
CC(=O)Nc1cccc(C2=CC(c3ccc(C)cc3)n3ncnc3N2)c1 (stereo not drawn) | 94.8% (inactive)
O=C(CC12CC3CC(CC(C3)C1)C2)NCCOCCOCCNC(=O)c1cc2c(o1)C(=O)c1ccccc1C2=O | -49.5% (active)
N=C(N)c1ccc(-c2ccc(/C=C/c3ccccc3)s2)cc1 | 20% (inactive)
CNC1(C#N)CCN(Cc2ccccc2)CC1 | 90.1% (inactive)
O=C(/C=C/C12c3ccccc3C(c3ccccc31)C1C(=O)N(c3ccccc3)C(=O)C12)c1ccc(Cl)cc1 (stereo not drawn) | 10.1% (inactive)
CCNCCNc1cc(-c2ccc(Cl)cc2)c(C#N)c2nc3ccccc3n12 | -41.7% (active)
CN(C)c1ccc2cc(-c3ccccc3F)c(N)nc2c1 | -1.23% (active)
O=C1Nc2ccccc2/C1=N/N=C/c1c[nH]c2ccccc12 | 69.2% (inactive)
COc1ccc(/C=C(\C#N)n2nnc3ccccc32)cc1 | 21.2% (inactive)
N#Cc1c(Oc2ccc([N+](=O)[O-])cc2)nc2sc3cc(Cl)ccc3n2c1=N | 93.7% (inactive)
O=C(NCCOCCOCCOCCNC(=O)c1cc2c(o1)C(=O)c1ccccc1C2=O)NC12CC3CC(CC(C3)C1)C2 | -27.7% (active)
O=C(Oc1ccc([N+](=O)[O-])cc1)c1ccc(CBr)cc1 | -21.2% (active)
CCn1c(Sc2nnc(NC(=O)CCN3CCCC3)s2)nc2c1c(=O)n(C)c(=O)n2C | 86.8% (inactive)
CC(=[N-])N1CCC[C@@H](Nc2c3ccccc3nc3ccccc23)C1.[Cl][Pt].[NH-]CCC[NH-] | -18.5% (active)
